{"source": "the OligoGym collection", "data": [{"biological_target": "RASSF3", "assay": "pooled miR-30 sensor sort-seq; sequence = guide strand", "conditions": "shRNA", "values": [{"sequence": "TTTGCTGAGGTAACTGTGGGTT", "sensor-assay potency score (higher = more potent)": 0.0248}, {"sequence": "TTCATCTTCTTCCTTGTCCAAG", "sensor-assay potency score (higher = more potent)": -0.91}, {"sequence": "TAAGTTGTATTTATGAACTTTC", "sensor-assay potency score (higher = more potent)": -0.5}, {"sequence": "TCTCTTTCTCAACATCTTGTTG", "sensor-assay potency score (higher = more potent)": -1.22}, {"sequence": "TTTCTCTTTGATCTCCTCTTTG", "sensor-assay potency score (higher = more potent)": -0.943}, {"sequence": "TTCAAGGTCATCTTCAACTTGT", "sensor-assay potency score (higher = more potent)": 0.533}, {"sequence": "TTTATGAACTTTCTCTTTGATC", "sensor-assay potency score (higher = more potent)": -0.905}, {"sequence": "TATTTATGAACTTTCTCTTTGA", "sensor-assay potency score (higher = more potent)": -0.498}, {"sequence": "TTGTCTGTGACTGCTAAGTTGT", "sensor-assay potency score (higher = more potent)": -0.937}, {"sequence": "TCTTTGATCTCCTCTTTGCTGA", "sensor-assay potency score (higher = more potent)": -0.385}, {"sequence": "TTTGATCTCCTCTTTGCTGAGG", "sensor-assay potency score (higher = more potent)": -0.279}, {"sequence": "TGTATTTATGAACTTTCTCTTT", "sensor-assay potency score (higher = more potent)": -0.702}]}, {"biological_target": "RASSF5", "assay": "pooled miR-30 sensor sort-seq; sequence = guide strand", "conditions": "shRNA", "values": [{"sequence": "TTCTCCTTTAGCACAAAGCTGA", "sensor-assay potency score (higher = more potent)": -0.406}, {"sequence": "TTTACAGTTAGTGCAGCGCAGC", "sensor-assay potency score (higher = more potent)": -1.3}, {"sequence": "TTCTCTCGCGTGTTGTAGCTGT", "sensor-assay potency score (higher = more potent)": 0.0292}, {"sequence": "TTGTCCACAACCATGAACTTCT", "sensor-assay potency score (higher = more potent)": 0.0348}, {"sequence": "TTCTGGAAGAGCACTTGTCCGT", "sensor-assay potency score (higher = more potent)": -0.498}, {"sequence": "TTGTCCGTCCTTGTGTATCCGC", "sensor-assay potency score (higher = more potent)": -0.676}, {"sequence": "TGAAGCTACACGAACAAGCTTG", "sensor-assay potency score (higher = more potent)": 0.101}, {"sequence": "TAGCTGTCGATCTTCTGCTTGA", "sensor-assay potency score (higher = more potent)": -0.141}, {"sequence": "TTAAGTGTGAACAACAGGCACC", "sensor-assay potency score (higher = more potent)": -0.19}, {"sequence": "TCGCGTGTTGTAGCTGTCGATC", "sensor-assay potency score (higher = more potent)": -1.47}, {"sequence": "TTATATATAGCTATATGCCTTT", "sensor-assay potency score (higher = more potent)": -0.531}, {"sequence": "TTAAAAAGTGCAAACTTCTGGG", "sensor-assay potency score (higher = more potent)": 0.479}]}, {"biological_target": "RASSF8", "assay": "pooled miR-30 sensor sort-seq; sequence = guide strand", "conditions": "shRNA", "values": [{"sequence": "TAAGGCTATGACAACCTCCTGG", "sensor-assay potency score (higher = more potent)": 0.0646}, {"sequence": "TTGATCTTTTGCTCTAGACGGA", "sensor-assay potency score (higher = more potent)": -0.232}, {"sequence": "TTGAAGTTGATCCTTCAGCTGT", "sensor-assay potency score (higher = more potent)": -0.249}, {"sequence": "TTAATTTGTTTTCACATTCTGT", "sensor-assay potency score (higher = more potent)": -0.415}, {"sequence": "TACATCGTTTCTTTTGATCTTT", "sensor-assay potency score (higher = more potent)": -0.624}, {"sequence": "TTCTATTTCATTAGATTCCAGC", "sensor-assay potency score (higher = more potent)": -0.148}, {"sequence": "TTGATTGATTTGTCAATCTGAG", "sensor-assay potency score (higher = more potent)": -0.187}, {"sequence": "TATTTCTTGAAGTTGATCCTTC", "sensor-assay potency score (higher = more potent)": 0.825}, {"sequence": "TTTGCAGTTATTCAGCACCTTT", "sensor-assay potency score (higher = more potent)": -1.3}, {"sequence": "TTAGCTTCTTCAACTCATCTGC", "sensor-assay potency score (higher = more potent)": 0.759}, {"sequence": "TTCTCTATAAGGGTGTACCTTC", "sensor-assay potency score (higher = more potent)": -0.973}, {"sequence": "TATTTCATTAGATTCCAGCTGT", "sensor-assay potency score (higher = more potent)": 1.11}]}, {"biological_target": "RBFOX1", "assay": "pooled miR-30 sensor sort-seq; sequence = guide strand", "conditions": "shRNA", "values": [{"sequence": "TTGTCTGAGGTCCGGATCCCGG", "sensor-assay potency score (higher = more potent)": -1.44}, {"sequence": "TTTAATATCCAACTGATCTTAC", "sensor-assay potency score (higher = more potent)": -0.633}, {"sequence": "TTGACCAAACATTTGTCTGAGG", "sensor-assay potency score (higher = more potent)": -0.662}, {"sequence": "TACACATGAGGACTTAACCTAT", "sensor-assay potency score (higher = more potent)": -0.971}]}]}
